Reference: the OligoGym collection

Biological target: ROPN1
Assay: pooled miR-30 sensor sort-seq; sequence = guide strand
Details: shRNA

Row | Sequence | sensor-assay potency score (higher = more potent)
1 | TCTGAAGTACAATCATCTCTGT | 0.301
2 | TCACTGTGATTATACCATCAGG | -1.52
3 | ATCAGGGCCAATTACTTCCTGT | -0.778
4 | TGAAGTACAATCATCTCTGTAT | 0.335
5 | TTCCATGTAGTTTAGCATCCTG | -0.0226
6 | TCCACTTTGGCAATATACGTGT | -0.784
7 | TCCATGTAGTTTAGCATCCTGC | -1.26
8 | AACTGGAAGGTGCTGAACGGGA | -0.696

Biological target: RORB
Assay: as above
Details: shRNA

Row | Sequence | sensor-assay potency score (higher = more potent)
9 | TTTAATTTCTTCATAGGTGTGG | 0.75
10 | TTCCAGTCATGTCAAGTCCTGA | -0.578
11 | TTGATCATTTTGACAGAGCTCC | 0.0925
12 | TATCTGTTTGATTCCAGTCATG | -1.6
13 | TTCACATGTGATGACTCCGTAG | -1.17
14 | TAGGGCAAGACACTTCTGCAGT | -0.56
15 | TATAACGGAGGAAACAGTGTAT | 0.0235
16 | TTAAACAGTTTCTCTGCCTTGG | 0.233
17 | TTAATTTCTTCATAGGTGTGGG | 0.03
18 | TTGTTCTGCTGGCTCCTCCTAA | -0.741
19 | ATCATTTTGACAGAGCTCCATG | -1.14
20 | TTGCTTAAATACCTGCAGCTTC | -0.375

Biological target: RPF2
Assay: as above
Details: shRNA

Row | Sequence | sensor-assay potency score (higher = more potent)
21 | ATAATCTTCTGTTACATCGAAA | -0.564
22 | TTAGTCTTCTATAATCTTCTGT | 0.354
23 | TTGTAGTTTGCTTAGGTCTTGC | -0.359
24 | TTTCAGTGCATACACATCTTTA | -0.778
25 | TAATTTATAAAGGTCATCCGAT | -0.21
26 | TTTGCTTAGGTCTTGCTTCTGC | 0.678
27 | TAGTCTTCTATAATCTTCTGTT | -0.606
28 | TCTTTTTATATAGTACACCGTA | -0.652
29 | TTATATAGTACACCGTATGGTT | -0.793
30 | TTACATCGAAATCATCGCCAGC | -0.787
31 | TTCAACAGCAACTTATAGCTTC | 0.301
32 | TTAAGTACTTTTGTCACTGTTG | -0.124

Biological target: RPL19
Assay: as above
Details: shRNA

Row | Sequence | sensor-assay potency score (higher = more potent)
33 | ATTGGCTGTACCCTTCCGCTTA | -0.619
34 | TAAAGTCTTGATGATCTCCTCC | 0.336
35 | TACAGGCTGTGATACATGTGGC | -1.14
36 | TTTTTGAACACATTCCCCTTCA | -0.0211
37 | ATACATGTGGCGATCGATCTTC | 0.46
38 | TTACCTATGCCCATGTGCCTGC | -0.132
39 | TTGATGATCTCCTCCTTCTTGG | 0.222
40 | TTGCGTGCTTCCTTGGTCTTAG | -0.319
